Reference: PubChem BioAssay

Assay: small-molecule binders of probe aLefty1, primary screen, biochemical, small-molecule microarray, 635/667 nm fluorescence (AID 1153);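 note: score merges spot fluorescence with signal-to-noise ratio from the scanned slide images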
Settings: higher = more signal

Row | SMILES | composite z-score
1 | COC(=O)C(CC#Cc1ccc2c(c1)[C@]1(C(=O)N2)[C@H](c2ccc(O)cc2)N2[C@H](c3ccccc3)[C@H](c3ccccc3)OC(=O)[C@H]2[C@@H]1C(=O)N1CCCCCCC1)C(=O)OC | 1.69
2 | CC(C)=CCCC(C)=CC(O)C1C=CC2C(=O)N(c3ccccc3)C(=O)C2N1Nc1ccccc1F (stereo not given) | -0.233
3 | CN(C)CCCCNC(=O)[C@H]1C[C@H]2C(=O)N[C@@H](CCCC[N+](C)(C)C)C(=O)N2[C@H]1c1ccc(O)cc1 | -0.2
4 | CN(C)CCCNC(=O)[C@@H]1c2ccccc2C(=O)N(C2CCCCC2)[C@H]1c1ccc(CO)cc1 | 0.2
5 | CC(C)CNC(=O)[C@@H]1c2ccccc2C(=O)N(C2CCCCC2)[C@H]1c1ccc(CO)cc1 | 0.259
6 | O=C1C2C=CC(C(O)c3ccco3)N(Nc3ccccc3)C2C(=O)N1c1ccccc1 (stereo not given) | -0.0302
7 | COc1ccc([Si](C)(C)[C@@H]2[C@@H](CCn3cc([C@H](O)c4ccccc4)nn3)O[C@]3(C(=O)N(c4ccccc4)c4ccccc43)[C@H]2C)cc1 | -0.348
8 | CCCNC(=O)[C@@]1(Sc2ccc(C)cc2)CC(=O)N(C2CCCCC2)[C@@H]1c1ccc(CO)cc1I | -0.525
9 | COC(=O)C(CC#Cc1ccc2c(c1)[C@]1(C(=O)N2)[C@H](C(=O)Nc2nc3ccccc3s2)[C@H]2C(=O)O[C@H](c3ccccc3)[C@H](c3ccccc3)N2[C@@H]1c1ccc(OCCO)cc1)C(=O)OC | 0.5
10 | CC(=O)NCCCC[C@@H]1NC(=O)[C@@H]2C[C@H](C(=O)NCCCCCCN)[C@H](c3cccc(OCCO)c3)N2C1=O | 0.0455
11 | COc1ccc([Si](C)(C)[C@H]2[C@H](CCO)O[C@@]3(C(=O)N(Cc4ccc(N5C(=O)c6ccccc6Oc6ccccc65)cc4)c4ccccc43)[C@@H]2C)cc1 | 0.0211
12 | CCCCC=C[C@@H](NC(=O)c1ccccc1)c1ccccc1 | 0.0538
13 | COCCOC(=O)N1C(=O)[C@@]2(c3cc(C#CC4=CCCCC4)ccc31)[C@H](C(=O)N1CCCCCCC1)[C@H]1C(=O)O[C@H](c3ccccc3)[C@H](c3ccccc3)N1[C@@H]2c1ccc(OCCO)cc1 | 1.88
14 | COCCOC(=O)N1C(=O)[C@@]2(c3cc(C#CCNC(N)=O)ccc31)[C@H](c1ccc(O)cc1)N1[C@H](c3ccccc3)[C@H](c3ccccc3)OC(=O)[C@H]1[C@@H]2C(=O)N1CCN(c2ncccn2)CC1 | -0.191
15 | COCCOC(=O)N1C(=O)[C@@]2(c3cc(C#CCCO)ccc31)[C@H](c1ccccc1OCCO)N1[C@H](c3ccccc3)[C@H](c3ccccc3)OC(=O)[C@H]1[C@@H]2C(=O)N1CCCCCCC1 | 2.58
16 | CC(=O)N1CC(C(O)C2C=CC3C(=O)NC(=O)C3N2Nc2ccc(Cl)cc2Cl)c2ccccc21 (stereo not given) | 0.176
17 | COc1cc2c(cc1OC)CN(C(=O)[C@@H]1[C@H]3C(=O)O[C@H](c4ccccc4)[C@H](c4ccccc4)N3[C@H](c3ccc(O)cc3)[C@@]13C(=O)Nc1ccc(C#CCCO)cc13)CC2 | -0.149
18 | NCCCCCNC(=O)[C@H]1C[C@H]2C(=O)N[C@@H](Cc3ccccc3)C(=O)N2[C@H]1c1ccc(O)cc1 | 1.01

Row | SMILES | composite z-score
19 | CC(C)OC(=O)CC(=O)CC(O)c1ccc([N+](=O)[O-])cc1 (stereo not given) | 0.0509
20 | CCCNC(=O)[C@@]1(C)c2ccccc2C(=O)N(Cc2ccccc2)[C@H]1c1ccc(CO)cc1 | 0.594
21 | COC(=O)[C@@]1(Cc2ccc(OC)cc2)[C@H]2c3cc(C(=O)N4CCCC4)n(Cc4cc(C)n(C)n4)c3C[C@H]2CN1C(=O)c1ccccc1 | 0.947
22 | C=CCC(OC(C)=O)[C@@H]1[C@@H](N(Cc2ccc(-c3cccc(C(F)(F)F)c3)o2)C(=O)c2ccc(C)cc2)c2cc(OCCCO)ccc2N1C(=O)Cc1ccc(OC)cc1 (stereo not given in full) | 0.0934
23 | CC(=O)n1cc(C(O)C2C=CC3C(=O)N(c4ccccc4)C(=O)C3N2Nc2ccc(C(C)C)cc2)c2ccccc21 (stereo not given) | 0.698
24 | C=CCC(OC(C)=O)[C@@H]1[C@@H](N(Cc2ccc(-c3ccccc3)cc2)C(=O)c2ccc(C)cc2)c2cc(OCCCO)ccc2N1C(=O)Cc1ccc2ccccc2c1 (stereo not given in full) | -0.0011
25 | COc1cc(C(O)C2C=CC3C(=O)N(Cc4ccccc4)C(=O)C3N2n2cnnc2)cc(OC)c1OC (stereo not given) | 0.431
26 | COc1ccc(C(=O)Nc2cccc(CN3C(=O)[C@@]4(O[C@@H](CC(=O)N(CCO)Cc5ccccc5)[C@H]([Si](C)(C)c5ccc(OC)cc5)[C@H]4C)c4ccccc43)c2)cc1 | -0.443
27 | C=CCC(OC(C)=O)[C@@H]1[C@@H](N(Cc2ccc(-c3cccc(C(F)(F)F)c3)o2)C(=O)Cc2ccc(OC)cc2)c2cc(OCCCO)ccc2N1C(=O)Cc1ccc2ccccc2c1 (stereo not given in full) | 0.0026
28 | CO[C@H]1O[C@H](CO)[C@@H](OC(=O)c2ccc(Br)cc2)[C@@H]2OC(=O)[C@H](Cc3ccccc3)C/C=C/C[C@@H](Cc3ccccc3)C(=O)O[C@@H]12 | -0.715
29 | O=C(CS)NCCCCCCNC(=O)[C@@H]1C[C@@H]2C(=O)NCC(=O)N2[C@@H]1c1ccc(O)cc1 | 0.0341
30 | COCCOC(=O)N1C(=O)[C@@]2(c3cc(C#CCNC(N)=O)ccc31)[C@H](c1ccc(OCCO)cc1)N1[C@H](c3ccccc3)[C@H](c3ccccc3)OC(=O)[C@H]1[C@@H]2C(=O)NC[C@H](O)c1ccccc1 | 0.119
31 | CC(C)C[C@@H]1NC(=O)CNC(=O)[C@@]23C(=O)N[C@@H](Cc4ccccc4)C2[C@H](C)[C@@]2(C)O[C@H]2C3/C=C/C/C=C\CNC1=O (stereo not given in full) | -0.0265
32 | COCCOC(=O)N1C(=O)[C@@]2(c3cc(C#CC4(O)CCCCCC4)ccc31)[C@H](c1ccc(OCCO)cc1)N1[C@H](c3ccccc3)[C@H](c3ccccc3)OC(=O)[C@H]1[C@@H]2C(=O)Nc1nc2ccccc2s1 | 0.718
33 | COCCOC(=O)N1C(=O)[C@@]2(c3cc(C#CCC(C(=O)OC)C(=O)OC)ccc31)[C@H](C(=O)NC[C@H](O)c1ccccc1)[C@H]1C(=O)O[C@H](c3ccccc3)[C@H](c3ccccc3)N1[C@@H]2c1ccc(O)cc1 | 0.0977
34 | C=C(C(=O)CC[C@H](OC(=O)c1ccccc1-c1ccccc1C(=O)O)c1ccccc1OCCO)C(C)C | -0.0573
35 | C=C(C)[C@@H]1CC=C(C(O)C2C=CC3C(=O)N(c4ccccc4)C(=O)C3N2Nc2ccc(C#N)cc2)CC1 (stereo not given in full) | 0.619
